{
  "source": "PubChem BioAssay (EPA / NIEHS)",
  "note": "Records with an inconclusive call do not appear. Activity calls are given as the source filed them. The calls were made as follows: active = hit-call score of the fitted dose curve at least 0.9, where 1 is the maximum; inconclusive = response in the unintended direction; inactive = score below 0.9.",
  "data": [
    {"biological_target": "human Vitamin D Receptor (VDR), VDR (gene 7421) (UniProt P11473)", "sequence (P11473 whole entry, looked up, the tested form may be a part)": "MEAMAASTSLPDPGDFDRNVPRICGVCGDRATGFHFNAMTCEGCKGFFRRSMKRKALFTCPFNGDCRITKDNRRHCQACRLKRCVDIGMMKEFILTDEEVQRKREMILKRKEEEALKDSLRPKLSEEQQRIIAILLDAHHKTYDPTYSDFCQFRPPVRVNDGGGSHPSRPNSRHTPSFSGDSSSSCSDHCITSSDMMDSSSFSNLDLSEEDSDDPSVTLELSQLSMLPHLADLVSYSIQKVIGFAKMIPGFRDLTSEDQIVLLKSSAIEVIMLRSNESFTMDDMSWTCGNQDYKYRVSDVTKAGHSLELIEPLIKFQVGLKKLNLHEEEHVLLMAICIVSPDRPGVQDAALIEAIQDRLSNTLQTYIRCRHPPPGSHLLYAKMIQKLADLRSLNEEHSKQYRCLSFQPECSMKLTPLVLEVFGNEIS", "test": "ATG_VDR_TRANS: Attagene TRANS-FACTORIAL HepG2 Assay for human Vitamin D Receptor (VDR) (AID 2283022)", "procedure,_shortened": "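Fluorescence of labelled reporter cDNA fragments, resolved by capillary electrophoresis, gives mRNA induction after 24 h treatment of HepG2 cells carrying transfected Gal4-fusion reporter units. Activity is fitted in the positive direction with DMSO as baseline.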", "values": [
      {"smiles": "CCOc1ccc(N)cc1", "outcome": "inactive"},
      {"smiles": "O=S1OC[C@@H]2[C@H](CO1)[C@]1(Cl)C(Cl)=C(Cl)[C@@]2(Cl)C1(Cl)Cl", "note": "(stereo partly drawn)", "outcome": "inactive"},
      {"smiles": "CCCCCCCCBr", "outcome": "inactive"},
      {"smiles": "OCC(c1ccc(Cl)cc1)c1ccc(Cl)cc1", "outcome": "inactive"},
      {"smiles": "Cc1cc(SCc2sc(-c3ccc(C(F)(F)F)c(F)c3)nc2C)ccc1OCC(=O)O", "outcome": "inactive"},
      {"smiles": "CC1CC(=O)O1", "note": "(stereo not drawn)", "outcome": "inactive"},
      {"smiles": "CCOP(=S)(OCC)SCSc1cc(Cl)ccc1Cl", "outcome": "inactive"},
      {"smiles": "C=CCOC(F)(C(F)(F)F)C(F)(F)F", "outcome": "inactive"},
      {"smiles": "CCCCCCCCCCCCCCC(Br)C(=O)O", "note": "(stereo not drawn)", "outcome": "inactive"},
      {"smiles": "O=C1c2ccccc2C(=O)C1C(=O)C(c1ccccc1)c1ccc(Cl)cc1", "note": "(stereo not drawn)", "outcome": "inactive"},
      {"smiles": "NNCCO", "outcome": "inactive"},
      {"smiles": "CC(F)(F)CC(F)(F)F", "outcome": "inactive"},
      {"smiles": "C=CCN=C=S", "outcome": "inactive"},
      {"smiles": "C=CCCl", "outcome": "inactive"},
      {"smiles": "O=C(Cl)OCCOCCOC(=O)Cl", "outcome": "inactive"},
      {"smiles": "O=C/C(Cl)=C(/Cl)C(=O)O", "outcome": "inactive"},
      {"smiles": "C=CCOC(N)=O", "outcome": "inactive"},
      {"smiles": "O=C(O)COc1ccc(Cl)cc1", "outcome": "inactive"},
      {"smiles": "O=S(=O)(F)C(F)(F)C(F)(F)C(F)(F)C(F)(F)F", "outcome": "inactive"},
      {"smiles": "FC(F)OCC(F)(F)C(F)(F)F", "outcome": "inactive"},
      {"smiles": "Brc1c(Br)c(Br)c(Oc2c(Br)c(Br)c(Br)c(Br)c2Br)c(Br)c1Br", "outcome": "inactive"},
      {"smiles": "COC(=O)c1cc(Oc2ccc(Cl)cc2Cl)ccc1[N+](=O)[O-]", "outcome": "inactive"},
      {"smiles": "CC(C)CC(C)(c1ccc(O)cc1)c1ccc(O)cc1", "outcome": "inactive"},
      {"smiles": "CN(N=O)C(N)=O", "outcome": "inactive"},
      {"smiles": "N#Cc1ccccc1Cl", "outcome": "inactive"},
      {"smiles": "N#CCC#N", "outcome": "inactive"},
      {"smiles": "N#Cc1ccc(Cl)cc1", "outcome": "inactive"},
      {"smiles": "O=C(NC(=O)c1c(F)cccc1F)Nc1cc(Cl)c(OC(F)(F)C(F)C(F)(F)F)cc1Cl", "note": "(stereo not drawn)", "outcome": "inactive"}
    ]}
  ]
}
